Measurements from PubChem BioAssay (NCI).
Compounds without any hit were thinned out: in the full panel of roughly 79,000, 15% have a hit. Calls of active or inactive are those of the source. Rule as the data show it: active = growth inhibition above about 70%; inactive = the rest.

How the values were obtained:
[1] = NCI Yeast Anticancer Drug Screen. Data for the sgs1 strain (AID 173);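 also: 0% = growth of vehicle-only control cultures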; settings: S. cerevisiae sgs1 mutant, active compounds read high
Outline: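 Treat defined-mutant yeast with compound; measure growth; calculate inhibition relative to vehicle-treated cells.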

[2] = NCI Yeast Anticancer Drug Screen. Data for the mlh1 rad18 strain (AID 175); settings: S. cerevisiae mlh1 rad18 strain growth inhibition, active compounds read high
Outline: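 Test agents were incubated with a yeast strain of defined genotype (DNA damage repair defect). Inhibition of growth was derived by comparison with vehicle-exposed cultures.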

[3] = NCI Yeast Anticancer Drug Screen. Data for the rad18 strain (AID 177); settings: S. cerevisiae rad18 mutant growth inhibition, active compounds read high
Outline: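 A genetically defined yeast mutant impaired in DNA damage repair was treated with test compounds, then its growth was measured against cultures receiving vehicle alone.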

[4] = NCI Yeast Anticancer Drug Screen. Data for the wt1 strain (AID 149);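 also: 0% = growth of vehicle-treated wt1 cultures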; settings: S. cerevisiae wt1 strain (SPY 50644) growth inhibition, active compounds read high
Outline: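 wt1 yeast, compound-treated; % growth inhibition vs vehicle control.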

[5] = NCI Yeast Anticancer Drug Screen. Data for the rad50EPP+ strain (AID 151);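 also: 0% = growth of vehicle-treated control cultures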; settings: S. cerevisiae rad50 mutant strain, active compounds read high
Outline: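 Exposing the rad50EPP+ strain to each compound, growth was compared with vehicle-only cultures to give inhibition.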

[6] = NCI Yeast Anticancer Drug Screen. Data for the rad50 strain (AID 155);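 also: 0% = growth of vehicle-only cultures of the same strain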; settings: S. cerevisiae rad50 strain growth inhibition, active compounds read high
Outline: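 Genetically altered yeast (DNA repair pathway); compound treatment; growth inhibition vs vehicle ctrl.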

[7] = NCI Yeast Anticancer Drug Screen. Data for the mec2-1 strain (AID 157); settings: S. cerevisiae mec2-1 strain, active compounds read high
Outline: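 Readout is yeast growth inhibition, normalised to vehicle-treated controls, in the mec2-1 strain exposed to compound.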

[8] = NCI Yeast Anticancer Drug Screen. Data for the sgs1 mgt1 strain (AID 161);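 also: 0% = growth of cultures given vehicle only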; settings: S. cerevisiae sgs1 mgt1 strain, active compounds read high
Outline: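 Compounds are added to genetically altered yeast, and growth is compared with cultures given vehicle alone to give percent inhibition.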

[9] = NCI Yeast Anticancer Drug Screen. Data for the CLN2oe strain (AID 163);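 also: 0% = growth of vehicle-only control cultures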; settings: S. cerevisiae CLN2oe strain, active compounds read high
Outline: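 Values reflect how much compound exposure reduced yeast growth, referenced to vehicle-exposed cells. Assay organism is a strain with a defined genetic change affecting cell-cycle control.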

[10] = NCI Yeast Anticancer Drug Screen. Data for the cln2 rad14 strain (AID 165);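 also: 0% = growth equal to vehicle treated cultures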; settings: S. cerevisiae cln2 rad14 strain, active compounds read high
Outline: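 Relative to vehicle controls, growth inhibition of compound-treated cln2 rad14 yeast was recorded.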

[11] = NCI Yeast Anticancer Drug Screen. Data for the bub3 strain (AID 167); settings: S. cerevisiae bub3 mutant strain, active compounds read high
Outline: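 Yeast carrying a defined mutation is treated with each compound, and growth is compared with that of vehicle-exposed cells to give inhibition.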

[12] = NCI Yeast Anticancer Drug Screen. Data for the wt2 strain (AID 169);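 also: 0% = growth of vehicle-treated yeast cultures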; settings: S. cerevisiae wt2 strain growth inhibition, active compounds read high
Outline: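 Values express reduction in yeast growth under compound treatment, referenced to vehicle-treated cells.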

[13] = NCI Yeast Anticancer Drug Screen. Data for the mgt1 strain (AID 153); settings: S. cerevisiae mgt1 mutant growth inhibition, active compounds read high
Outline: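 Genetically defined yeast (mgt1) treated with compound; inhibition of growth expressed against vehicle-treated controls.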

[14] = NCI Yeast Anticancer Drug Screen. Data for the mlh1 strain (AID 171);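 also: 0% = growth of vehicle-treated control cultures of the same strain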; settings: S. cerevisiae mlh1 strain growth inhibition, active compounds read high
Outline: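 Steps: expose the defined-mutant yeast strain to compound; expose a parallel culture to vehicle; measure growth; express compound effect as inhibition relative to the vehicle culture.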

[15] = at 5.0 µM (retest, dose inferred, filed as 0.5)
[16] = at 50.0 µM (retest, dose inferred, filed as 5.0)

Measured: growth inhibition

CC1C=CN(N(C)C)C2=C1C(=O)c1cnccc1C2=O (stereo not given)
inactive: [3]; at 1.2 µM 66%
active: [1]; at 33.0 µM 93% | [1]; at 100.0 µM 96% | [2]; [15] 83% | [2]; [16] 95% | [2]; at 50.0 µM 89.8% | [3]; at 3.7 µM 87% | [3]; at 11.0 µM 90% | [3]; at 33.0 µM 96% | [3]; at 100.0 µM 96%

O=[N+]([O-])C(=C(NCc1ccccc1)NCc1ccccc1)C(Cl)=C(Cl)Cl
active: [5]; at 33.0 µM 83% | [5]; at 100.0 µM 85% | [12]; at 100.0 µM 70% | [1]; at 100.0 µM 83% | [2]; [16] 83% | [2]; at 50.0 µM 81.5% | [3]; at 100.0 µM 85%
inactive: [4]; at 1.2 µM 1% | [4]; at 3.7 µM 2% | [4]; at 11.0 µM 7% | [4]; at 33.0 µM 10% | [4]; at 100.0 µM 41% | [5]; at 1.2 µM 3% | [5]; at 3.7 µM 18% | [5]; at 11.0 µM 56% | [6]; at 1.2 µM 1% | [6]; at 3.7 µM 1% | [6]; [15] -8% | [6]; at 11.0 µM 6% | [6]; at 33.0 µM 13% | [6]; [16] 57% | [6]; at 50.0 µM 26.6% | [6]; at 100.0 µM 52% | [7]; at 1.2 µM -1% | [7]; at 3.7 µM 0% | [7]; [15] -7% | [7]; at 11.0 µM 4% | [7]; at 33.0 µM 14% | [7]; [16] 24% | [7]; at 50.0 µM 23.6% | [7]; at 100.0 µM 54% | [8]; [15] 2% | [8]; [16] 45% | [8]; at 50.0 µM 66% | [9]; at 1.2 µM -5% | [9]; at 3.7 µM -3% | [9]; at 11.0 µM 6% | [9]; at 33.0 µM 14% | [9]; at 100.0 µM 62% | [10]; [15] 40% | [10]; [16] 55% | [10]; at 50.0 µM 64.2% | [11]; at 1.2 µM -5% | [11]; at 3.7 µM -9% | [11]; [15] 0% | [11]; at 11.0 µM 0% | [11]; at 33.0 µM 5% | [11]; [16] 42% | [11]; at 50.0 µM 33% | [11]; at 100.0 µM 49% | [12]; at 1.2 µM 1% | [12]; at 3.7 µM 2% | [12]; at 11.0 µM 9% | [12]; at 33.0 µM 19% | [1]; at 1.2 µM 1% | [1]; at 3.7 µM 7% | [1]; at 11.0 µM 15% | [1]; at 33.0 µM 39% | [2]; [15] 12% | [3]; at 1.2 µM -1% | [3]; at 3.7 µM 1% | [3]; at 11.0 µM 5% | [3]; at 33.0 µM 20%

c1ccc(N/N=C2\CC(c3ccccc3)Oc3ccccc32)cc1 (stereo not given)
active: [6]; at 50.0 µM 71.2% | [8]; at 50.0 µM 74%
inactive: [4]; at 1.2 µM -1% | [4]; at 3.7 µM 0% | [4]; at 11.0 µM -3% | [4]; at 33.0 µM -2% | [4]; at 100.0 µM -2% | [5]; at 1.2 µM 19% | [5]; at 3.7 µM 33% | [5]; at 11.0 µM 47% | [5]; at 33.0 µM 64% | [5]; at 100.0 µM 50% | [13]; at 1.2 µM -3% | [13]; at 3.7 µM -1% | [13]; at 11.0 µM 6% | [13]; at 33.0 µM 11% | [13]; at 100.0 µM 22% | [6]; at 1.2 µM 4% | [6]; at 3.7 µM 11% | [6]; [15] 5% | [6]; at 11.0 µM 1% | [6]; at 33.0 µM 32% | [6]; [16] 8% | [6]; at 100.0 µM 28% | [8]; [15] -5% | [8]; [16] 26% | [9]; at 1.2 µM 0% | [9]; at 3.7 µM 1% | [9]; at 11.0 µM 1% | [9]; at 33.0 µM 12% | [9]; at 100.0 µM 17% | [10]; [15] -5% | [10]; [16] 4% | [10]; at 50.0 µM 30.6% | [11]; at 1.2 µM 1% | [11]; at 3.7 µM 4% | [11]; [15] -24% | [11]; at 11.0 µM 15% | [11]; at 33.0 µM 39% | [11]; [16] 27% | [11]; at 50.0 µM 53% | [11]; at 100.0 µM 39% | [12]; at 1.2 µM 0% | [12]; at 3.7 µM -4% | [12]; at 11.0 µM 5% | [12]; at 33.0 µM 21% | [12]; at 100.0 µM 29% | [14]; at 1.2 µM 1% | [14]; at 3.7 µM 0% | [14]; at 11.0 µM 4% | [14]; at 33.0 µM 6% | [14]; at 100.0 µM 3% | [1]; at 1.2 µM -1% | [1]; at 3.7 µM 0% | [1]; at 11.0 µM 5% | [1]; at 33.0 µM 18% | [1]; at 100.0 µM 24% | [3]; at 1.2 µM 6% | [3]; at 3.7 µM 14% | [3]; at 11.0 µM 20% | [3]; at 33.0 µM 33% | [3]; at 100.0 µM 49%
